# Test results reported in PubChem BioAssay (Tox21).
# Where “and” joins values, the source holds several entries; their conditions need not be identical. Identical values can stand only once. Records with an inconclusive call do not appear. Entries that show only a call come without a potency. Some compounds were tested as several samples or in several runs, with calls that do not always agree. Calls of active or inactive are those of the source. The call rests on the fitted dose curve.
# Biological target: Retinoic acid receptor RXR-alpha (Homo sapiens) (UniProt P19793)
# Sequence (P19793 whole entry, looked up): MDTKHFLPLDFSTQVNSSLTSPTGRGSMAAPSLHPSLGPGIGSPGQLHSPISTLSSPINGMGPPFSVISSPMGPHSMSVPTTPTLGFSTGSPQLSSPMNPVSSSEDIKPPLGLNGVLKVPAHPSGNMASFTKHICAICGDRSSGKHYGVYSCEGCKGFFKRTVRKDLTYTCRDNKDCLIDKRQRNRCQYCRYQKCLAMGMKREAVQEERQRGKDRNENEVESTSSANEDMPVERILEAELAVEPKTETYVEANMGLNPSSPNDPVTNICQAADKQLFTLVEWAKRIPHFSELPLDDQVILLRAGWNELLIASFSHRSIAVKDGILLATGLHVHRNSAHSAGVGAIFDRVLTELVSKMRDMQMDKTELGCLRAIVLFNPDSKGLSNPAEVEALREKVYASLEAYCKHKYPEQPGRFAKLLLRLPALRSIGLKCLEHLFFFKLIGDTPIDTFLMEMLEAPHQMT
# Assay: qHTS assay to identify small molecule agonists of the RXR signaling pathway (AID 1159527); further: nearly all actives have a fitted effect of over 35% in size
# Conditions: HEK293T RXRa-UAS-bla, beta-lactamase ratio, 16 h; series mostly up to 76.8 µM; activation: at the top concentration
# Text: U.S. Tox21 Program National Center for Advancing Translational Sciences [NCATS] NIH Chemical Genomics Center [NCGC] U.S. Environmental Protection Agency [EPA] National Institutes of Environmental Health Sciences [NIEHS] National Toxicology Program [NTP] U.S. Food and Drug Administration [FDA] Tox21 Assay Overview: The Retinoid X receptor (RXR), a nuclear hormone receptor expressed in liver, spleen, placenta, epidermis, central nervous system. These receptors are able to form homo and heterodimers with other nuclear receptors and due to this heterodimerizing ability, RXR functions as master regulators producing diverse physiological effects. Three subtypes of RXR exist; alpha, beta and gamma. Retinoid X receptor alpha (RXR-alpha) has potential roles in metabolic signaling pathways, skin alopecia, dermal cysts, cardiac development, insulin sensitization etc. Therefore screening environmental chemicals on RXR-alpha signaling can be used for the studies focused on such therapeutic applications. For quantification of RXR-alpha ligands signaling, GeneBLAzer RXR alpha-UAS-bla HEK 293T (Life Technologies, Carlsbad, CA) cells containing a beta-lactamase reporter-gene under control of Retinoid X receptor-alpha response element were used to screen Tox21 10K library.
# Tox21 Assay Protocol Summary: RXR-alpha HEK 293T cells were dispensed at 2,000 cells/6 uL of assay medium containing 2% charcoal-stripped FBS using a Multidrop Combi (ThermoFisher Scientific, Waltham, MA) dispenser. The assay was performed in black wall/clear-bottom 1536-well plates (Greiner Bio-One North America Inc. Monroe, NC). 9-cis retinoic acid was used as a positive control in the agonist mode screen. After the assay plates were incubated at 37 C and 5% CO2 for 5 hr, 23 nL of compounds dissolved in DMSO, positive controls or DMSO only were transferred to the assay plate by a Pintool station (Kalypsys, San Diego, CA). The assay plates were incubated at 37 C and 5% CO2 for 16 hr. One uL of LiveBLAzer B/G FRET substrate (Life Technologies) was added using a Flying Reagent Dispenser (Aurora Discovery, San Diego, CA) and the plates were incubated at room temperature for 2 hr. Fluorescence intensity (405 nm excitation, 460/530 nm emission) was measured using an Envision plate reader (PerkinElmer, Shelton, CT).
# Potency means the concentration at half of the fitted maximal effect.
SMILES,Potency,activation
NC(=O)N1c2ccccc2C=Cc2ccccc21,inactive,–
COc1ccccc1O,inactive,–
C1CNCCN1,11.3 µM (active) and inactive,–
NC(=O)OCC(COC(N)=O)c1ccccc1,inactive,–
CCN(CC)CCOC(=O)c1ccc(N)cc1,inactive,–
COc1ccc(C(=O)c2ccccc2)c(O)c1,inactive,–
Cc1cccc(C)c1O,inactive,–
OCCCc1ccccc1,inactive,–
Cn1cnc2c1c(=O)[nH]c(=O)n2C,inactive,–
CC(=O)Oc1ccccc1C(=O)O,inactive,–
CC(C)(C)NCC(O)c1ccc(O)c(CO)c1 (stereo not given),inactive,–
Cc1cccc2ccccc12,inactive,–
C#C[C@]1(O)CC[C@H]2[C@@H]3CCc4cc(O)ccc4[C@H]3CC[C@@]21C,–,-15% [at 35.3 µM] (inactive)
CCCCOCCOCCOC(C)=O,inactive,–
COCCOCCOC,inactive,–
CCCCOC(=O)CCCCCCCCC(=O)OCCCC,inactive,–
Cc1cnc(NC(=O)C2=C(O)c3ccccc3S(=O)(=O)N2C)s1,inactive,–
CO[C@H]1C=CO[C@@]2(C)Oc3c(C)c(O)c4c(O)c(c(/C=N/N5CCN(C)CC5)c(O)c4c3C2=O)NC(=O)/C(C)=C\C=C[C@H](C)[C@H](O)[C@@H](C)[C@@H](O)[C@@H](C)[C@H](OC(C)=O)[C@@H]1C,inactive,–
CC(C)CC(C)CC(O)CC(C)C (stereo not given),inactive,–
C[C@]12CC[C@@H]3c4ccc(O)cc4CC[C@H]3[C@@H]1CCC2=O,–,0.414% [at 35.3 µM] (inactive)

SMILES,Potency,activation
C[C@]12C[C@H](O)[C@H]3[C@@H](CCC4=CC(=O)CC[C@@]43C)[C@@H]1CC[C@@H]2C(=O)CO,–,-12.8% (inactive)
CN(C)C=O,inactive,–
CC(=O)c1ccc(S(=O)(=O)NC(=O)NC2CCCCC2)cc1,inactive,–
CCc1cc(C(N)=S)ccn1,inactive,–
O=c1cc[nH]c(=O)[nH]1,inactive,–
COc1cc(C=O)ccc1O,inactive,–
COC(=O)c1ccc(O)cc1,inactive and 6.16 µM (active),–
CC(O)COc1ccccc1 (stereo not given),inactive,–
CCCCCCCC(=O)OCC(O)CO (stereo not given),inactive,–
COCC(C)N (stereo not given),inactive,–
C=CC(=O)NC(C)(C)CS(=O)(=O)O,–,2.14% (inactive)
Nc1ccc(N=Nc2ccccc2)c(N)n1,–,-10.2% [at 35.3 µM] (inactive)
O=C(OCc1ccccc1)c1ccccc1,–,-7.83% (inactive)
O=[N+]([O-])c1ccc(O)cc1,inactive,–
O=C(O)CN(CC(=O)O)CC(=O)O,inactive,–
NC(N)=NC(N)=NCCc1ccccc1,inactive,–
COC1=CC(=O)C[C@@H](C)[C@]12Oc1c(Cl)c(OC)cc(OC)c1C2=O,–,-17.9% [at 35.3 µM] (inactive)
CN/C(=C\[N+](=O)[O-])NCCSCc1ccc(CN(C)C)o1,inactive,–
N[C@@H](Cc1c[nH]c2ccc(O)cc12)C(=O)O,inactive,–
CC(C)=CCC/C(C)=C/CO,inactive,–
